The source made the active and inactive calls.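 The calls were made as follows, unless noted: active = NADPH fluorescence slope more negative than the mean of all samples by about 3 SD, 99.7% confidence; inactive = the rest.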
Tests used:
[1] = inhibitors of TNFa-induced NFkB p65 translocation, primary screen, imaging, HUVEC, MLSMR starter and 10KST1 sets (AID 438;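 active = inhibition above 20% together with a positive visual image hit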;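 also: compound added about 3h40 before a 20 min TNFalpha stimulation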;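 as to inhibition: signal is the nuclear over cytoplasmic p65 intensity ratio per well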); settings: HUVEC TNFa-induced p65 nuclear translocation; cell count: measured here: nuclei count (cytotoxicity indicator), at 2.08 µM; inhibition: at 2 µM, stronger effect = higher value, 0% TNFa-plus-vehicle, 100% no-TNFa wells
[2] = reduction of polyQ htt aggregates in cells – imaging, exon1htt(103Q)mCFP cells, high-content imaging, primary screen (AID 483;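 active = visual image review flags a hit and inhibition of aggregation exceeds 20%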;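 also: compound exposure lasted 3 days before fixation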;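 as to nuclei count: percent of the per-plate median nuclei count of sample wells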); settings: exon1htt(103Q)mCFP cell line, aggregate imaging, at 2 µM; inhibition of aggregation: stronger effect = higher value; nuclei count: measured here: cell count, toxicity
[3] = endothelial E-selectin expression blockers – imaging, HUVEC, immunofluorescence, MLSMR starter and 10KST1 sets, primary screen (AID 487;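 active = visually confirmed hit in the image check and inhibition above 20%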;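 as to inhibition: signal is fraction of cell area covered by stained E-selectin grains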;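 as to nuclei count: 100% = median nuclei count of all wells on the same plate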); settings: HUVEC TNFalpha-induced E-selectin immunofluorescence imaging, at 2 µM; inhibition: stronger effect = higher value; nuclei count: measured here: cell number, toxicity
[4] = biological target: Voltage-gated potassium channel subunit beta-2 (Rattus norvegicus) (UniProt P62483); assay: inhibitors of rat Kvbeta2 reductase activity – biochemical, NADPH fluorescence, primary screen (AID 622;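 active = fluorescence slope higher than the sample average by over 3 SD, cut at about -0.22 in these data, passing the limit was not always enough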;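 also: slope of raw intensity against log time taken from 70 to 1610 s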); settings: recombinant KvBeta, 4-cyanobenzaldehyde reduction, at 10 µM, stronger effect = higher value
Chain of Voltage-gated potassium channel subunit beta-2 (Rattus norvegicus) (P62483 whole entry, looked up): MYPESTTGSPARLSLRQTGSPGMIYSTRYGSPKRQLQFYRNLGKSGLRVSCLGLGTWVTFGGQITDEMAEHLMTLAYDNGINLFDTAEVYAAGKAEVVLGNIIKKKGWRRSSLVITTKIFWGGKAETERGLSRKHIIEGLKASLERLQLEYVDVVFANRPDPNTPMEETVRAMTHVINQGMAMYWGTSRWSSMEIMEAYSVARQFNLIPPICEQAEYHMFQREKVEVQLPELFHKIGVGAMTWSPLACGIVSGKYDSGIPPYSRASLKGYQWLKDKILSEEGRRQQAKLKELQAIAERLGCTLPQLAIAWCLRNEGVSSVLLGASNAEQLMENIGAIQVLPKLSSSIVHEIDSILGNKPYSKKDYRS

[5] = biological target: Voltage-gated potassium channel subunit beta-2 (Rattus norvegicus) (UniProt P62483); assay: enhancers of rat Kvbeta2 NADPH turnover – biochemical, NADPH fluorescence, primary screen (AID 623); settings: Recombinant KvBeta, NADPH fluorescence decrease slope, 10 min; at 10 µM; stronger effect = lower value;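 also: fluorescence intensity change per second fitted from 20 to 320 s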
[6] = biological target: Alpha-2C adrenergic receptor (Homo sapiens) (UniProt P18825); assay: compounds altering alpha2C-coupled GIRK flux – cell-based, HEK293 alpha2C/GIRK1/2, thallium flux, primary screen (AID 624;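 active = fluorescence slope after compound addition differing from the mean of all screened samples at 99.7% confidence, in either direction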;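 also: slope of fluorescence ratio to pre-addition baseline per second over 15 to 24 s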); settings: thallium flux BTC fluorescence, at 10 µM, actives lie on both sides
Chain of Alpha-2C adrenergic receptor (Homo sapiens) (P18825 whole entry, looked up): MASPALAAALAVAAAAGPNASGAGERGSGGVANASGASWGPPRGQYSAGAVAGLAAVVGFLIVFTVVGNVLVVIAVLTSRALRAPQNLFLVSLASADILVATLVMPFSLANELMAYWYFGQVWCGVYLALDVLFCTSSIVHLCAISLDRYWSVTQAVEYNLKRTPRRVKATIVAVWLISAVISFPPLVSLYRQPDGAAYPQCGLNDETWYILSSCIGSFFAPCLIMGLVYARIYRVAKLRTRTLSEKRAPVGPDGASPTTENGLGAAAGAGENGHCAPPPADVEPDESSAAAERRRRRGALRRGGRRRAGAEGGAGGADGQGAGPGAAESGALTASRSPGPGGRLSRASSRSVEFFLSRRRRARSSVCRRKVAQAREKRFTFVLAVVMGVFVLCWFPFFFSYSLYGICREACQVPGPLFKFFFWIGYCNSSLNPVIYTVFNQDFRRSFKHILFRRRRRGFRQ

[7] = blockers of RIG-like receptor reporter activation – cell-based, Sendai virus stimulus, luciferase, 10K MLSCN set, TLR/RLR signaling modifier project, primary screen (AID 602276;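 active = inhibition at or above 50% at 10 µM; inactive = inhibition below 50%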;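 also: firefly luciferase from ISG56 promoter only with Renilla not read in this screen; 0% = Sendai virus plus DMSO and 100% = medium plus DMSO without virus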); settings: HEK293 RL24 IRF3 luciferase reporter, at 10 µM, stronger effect = higher value
[8] = TLR3 IRF3 reporter activation blockers – cell-based, poly I:C stimulus, luciferase, 10K MLSCN set, primary screen (AID 602277;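 active = inhibition of the reporter signal at or above 50%; inactive = inhibition below 50%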); settings: HEK293-TLR3 RL24 IRF3 luciferase reporter, at 10 µM, stronger effect = higher value

| Compound | cell count [1] | inhibition [1] | inhibition of aggregation [2] | nuclei count [2] | inhibition [3] | nuclei count [3] | fluorescence slope [4] | NADPH fluorescence slope [5] | slope [6] | inhibition [7] | inhibition [8] |
| --- | --- | --- | --- | --- | --- | --- | --- | --- | --- | --- | --- |
| O=C(c1ccc(Cl)cc1)N1CCCCC(Sc2nnc(-c3ccc4c(c3)OCO4)o2)C1=O (configuration not stated) | 505 | -13.7% (inactive) | 14.1% (inactive) | 93.7% | -71.6% (inactive) | 145% | -0.624 (inactive) | -3.6e-05 (inactive) | 0.00978 (inactive) | -180% (inactive) | 92% (active) |
| COc1cccc(NC(=O)c2ccco2)c1 | 596 | 5.6% (inactive) | 7% (inactive) | 93.3% | 32.9% (inactive) | 96.1% | -0.401 (inactive) | 6.1e-06 (inactive) | 0.00282 (inactive) | -31.2% (inactive) | -128% (inactive) |
| Cc1ccc2cc(C#N)c(NCCCNC(=O)C3CCCO3)nc2c1 (configuration not stated) | 271 | -2.8% (inactive) | -8.8% (inactive) | 82.7% | -25.3% (inactive) | 116% | -0.476 (inactive) | -9.9e-05 (inactive) | 0.00509 (inactive) | 9.51% (inactive) | 10.8% (inactive) |
| O=C(NCc1ccco1)c1ccc2c(=O)n(CC3CCCO3)c(=S)[nH]c2c1 (configuration not stated) | 318 | -2.6% (inactive) | -6.3% (inactive) | 120% | -7.4% (inactive) | 101% | -0.501 (inactive) | -2.2e-05 (inactive) | 0.00599 (inactive) | 9.53% (inactive) | 15.2% (inactive) |
| COc1ccc(S(=O)(=O)N2CCN(CC(=O)Nc3ccc(F)c(F)c3)CC2)cc1 | 322 | -7.6% (inactive) | 9.7% (inactive) | 94.6% | -62.9% (inactive) | 97.3% | -0.51 (inactive) | -2.7e-05 (inactive) | 0.00502 (inactive) | 22.7% (inactive) | 32% (inactive) |
| Cc1cc(C(=O)Nc2nc3c(s2)CCCC3)cs1 | 347 | 7.6% (inactive) | -12.3% (inactive) | 111% | -6.3% (inactive) | 107% | -0.532 (inactive) | 1.1e-05 (inactive) | 0.00523 (inactive) | -47% (inactive) | -131% (inactive) |
| Cc1nn(-c2ccccc2)c(Cl)c1C(=O)NCC(=O)O | 296 | 3.9% (inactive) | -6.8% (inactive) | 100% | -22.6% (inactive) | 117% | -0.399 (inactive) | -6.1e-05 (inactive) | 0.00396 (inactive) | 11.2% (inactive) | 25.8% (inactive) |

Source: PubChem BioAssay
